We go through one compound from ChEMBL document CHEMBL1961873, “Compounds: GSK PKIS; Assays: Nanosyn kinase panel” (2012).

Assay [1] has as its target Sphingosine kinase 1 (Homo sapiens) (UniProt Q9NYA1). Conditions: at 1 µM.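 Also: mean SPHK1 inhibition value reported from the GSK PKIS kinase panel screen.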
Assay [2] has as its target T1, Sphingosine kinase 2 (Homo sapiens) (UniProt Q9NRA0).
T1 sequence (whole entry): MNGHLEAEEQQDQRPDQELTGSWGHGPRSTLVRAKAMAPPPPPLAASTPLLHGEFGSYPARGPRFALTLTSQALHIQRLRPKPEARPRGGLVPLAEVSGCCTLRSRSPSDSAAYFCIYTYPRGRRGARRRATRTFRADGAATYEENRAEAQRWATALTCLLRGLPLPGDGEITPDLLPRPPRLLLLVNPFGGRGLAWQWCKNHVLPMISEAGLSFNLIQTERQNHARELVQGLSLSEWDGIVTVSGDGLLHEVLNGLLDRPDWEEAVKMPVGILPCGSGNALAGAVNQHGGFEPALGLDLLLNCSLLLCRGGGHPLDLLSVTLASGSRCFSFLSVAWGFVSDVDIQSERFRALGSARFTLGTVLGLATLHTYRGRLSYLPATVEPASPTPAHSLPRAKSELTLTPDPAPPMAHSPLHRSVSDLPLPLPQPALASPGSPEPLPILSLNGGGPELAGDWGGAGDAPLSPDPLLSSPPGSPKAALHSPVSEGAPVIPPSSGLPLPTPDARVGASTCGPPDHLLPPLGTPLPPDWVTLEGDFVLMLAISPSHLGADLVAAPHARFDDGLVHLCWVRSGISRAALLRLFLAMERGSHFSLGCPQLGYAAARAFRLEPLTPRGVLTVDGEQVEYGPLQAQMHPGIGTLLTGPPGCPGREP
The note with it: at 0.1 µM.

Assay [3] addresses T1, Sphingosine kinase 2 (Homo sapiens). Conditions: at 1 µM.
Assay [4] addresses Casein kinase II subunit alpha (Homo sapiens) (UniProt P68400). Conditions: at 0.1 µM.
Assay [5] shares this target. The note with it: at 1 µM.
For assay [6], the target named is T2, Inhibitor of nuclear factor kappa-B kinase subunit alpha (Homo sapiens) (UniProt O15111).
T2 sequence (whole entry): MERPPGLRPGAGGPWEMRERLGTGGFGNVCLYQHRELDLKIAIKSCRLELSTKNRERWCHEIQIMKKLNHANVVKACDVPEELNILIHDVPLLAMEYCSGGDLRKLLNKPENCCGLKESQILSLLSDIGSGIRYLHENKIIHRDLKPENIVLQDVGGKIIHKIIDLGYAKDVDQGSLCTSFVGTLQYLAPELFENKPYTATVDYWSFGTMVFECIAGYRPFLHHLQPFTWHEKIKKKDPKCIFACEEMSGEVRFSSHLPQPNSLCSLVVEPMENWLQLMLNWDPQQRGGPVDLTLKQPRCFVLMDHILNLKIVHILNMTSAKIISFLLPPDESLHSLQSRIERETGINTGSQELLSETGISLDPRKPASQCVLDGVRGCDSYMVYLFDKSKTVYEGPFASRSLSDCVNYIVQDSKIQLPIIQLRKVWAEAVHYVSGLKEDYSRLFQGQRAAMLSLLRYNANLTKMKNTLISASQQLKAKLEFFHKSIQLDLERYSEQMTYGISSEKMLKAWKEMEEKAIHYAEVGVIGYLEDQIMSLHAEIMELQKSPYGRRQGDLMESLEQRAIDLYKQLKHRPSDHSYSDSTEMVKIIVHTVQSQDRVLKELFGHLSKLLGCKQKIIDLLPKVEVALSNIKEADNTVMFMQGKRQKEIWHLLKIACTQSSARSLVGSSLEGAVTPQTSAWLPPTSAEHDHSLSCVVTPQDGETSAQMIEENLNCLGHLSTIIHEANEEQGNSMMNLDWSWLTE
Conditions: at 0.1 µM.

The target of assay [7] is T2, Inhibitor of nuclear factor kappa-B kinase subunit alpha (Homo sapiens). The note with it: at 1 µM.
Assay [8] addresses T3, Inhibitor of nuclear factor kappa-B kinase subunit beta (Homo sapiens) (UniProt O14920).
T3 sequence (whole entry): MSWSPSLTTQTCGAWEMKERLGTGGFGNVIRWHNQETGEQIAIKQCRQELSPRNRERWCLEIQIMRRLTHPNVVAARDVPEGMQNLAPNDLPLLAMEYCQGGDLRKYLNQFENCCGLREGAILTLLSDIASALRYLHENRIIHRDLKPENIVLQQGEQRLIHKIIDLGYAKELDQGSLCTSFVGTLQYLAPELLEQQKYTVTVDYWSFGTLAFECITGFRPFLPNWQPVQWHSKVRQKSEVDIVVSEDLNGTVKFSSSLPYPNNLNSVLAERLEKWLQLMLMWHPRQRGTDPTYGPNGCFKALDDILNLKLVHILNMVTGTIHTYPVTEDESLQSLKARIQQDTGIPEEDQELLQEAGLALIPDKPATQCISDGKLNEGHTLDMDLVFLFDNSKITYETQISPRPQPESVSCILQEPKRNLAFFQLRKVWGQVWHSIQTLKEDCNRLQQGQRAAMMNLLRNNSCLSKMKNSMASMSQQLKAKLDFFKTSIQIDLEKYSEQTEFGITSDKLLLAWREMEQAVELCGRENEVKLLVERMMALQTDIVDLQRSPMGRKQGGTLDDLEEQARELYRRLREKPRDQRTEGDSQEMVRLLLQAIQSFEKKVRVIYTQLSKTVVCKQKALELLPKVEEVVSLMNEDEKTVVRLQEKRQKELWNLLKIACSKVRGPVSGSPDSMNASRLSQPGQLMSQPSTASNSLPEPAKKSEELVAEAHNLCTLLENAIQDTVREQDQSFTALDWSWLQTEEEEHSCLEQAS
The note with it: at 0.1 µM.

The target in assay [9] is T3, Inhibitor of nuclear factor kappa-B kinase subunit beta (Homo sapiens). The note with it: at 1 µM.
Assay [10] concerns the target T4, Inhibitor of nuclear factor kappa-B kinase subunit epsilon (Homo sapiens) (UniProt Q14164).
T4 sequence (whole entry): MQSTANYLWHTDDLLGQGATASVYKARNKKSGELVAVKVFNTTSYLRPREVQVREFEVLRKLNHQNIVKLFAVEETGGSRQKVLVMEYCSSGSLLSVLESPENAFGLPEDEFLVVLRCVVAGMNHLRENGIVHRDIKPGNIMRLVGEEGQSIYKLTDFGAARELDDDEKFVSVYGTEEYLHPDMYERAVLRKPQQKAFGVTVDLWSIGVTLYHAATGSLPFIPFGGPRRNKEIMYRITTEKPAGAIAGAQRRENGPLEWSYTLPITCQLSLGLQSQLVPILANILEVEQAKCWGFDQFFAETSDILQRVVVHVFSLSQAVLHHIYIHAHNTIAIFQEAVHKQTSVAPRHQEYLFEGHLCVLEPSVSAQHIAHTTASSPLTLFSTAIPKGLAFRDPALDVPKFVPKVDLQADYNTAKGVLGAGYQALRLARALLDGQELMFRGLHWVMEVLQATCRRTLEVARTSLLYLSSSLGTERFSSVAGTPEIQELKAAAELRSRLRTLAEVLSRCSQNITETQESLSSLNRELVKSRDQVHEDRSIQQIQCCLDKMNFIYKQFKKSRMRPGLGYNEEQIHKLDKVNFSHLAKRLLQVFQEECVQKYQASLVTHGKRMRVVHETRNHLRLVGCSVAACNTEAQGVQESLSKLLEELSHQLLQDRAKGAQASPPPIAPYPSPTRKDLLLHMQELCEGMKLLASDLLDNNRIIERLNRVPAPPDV
The note with it: at 0.1 µM.

The target in assay [11] is T4, Inhibitor of nuclear factor kappa-B kinase subunit epsilon (Homo sapiens). Conditions: at 1 µM.
In assay [12] the target is T5, Serine/threonine-protein kinase Nek1 (Homo sapiens) (UniProt Q96PY6).
T5 sequence (whole entry): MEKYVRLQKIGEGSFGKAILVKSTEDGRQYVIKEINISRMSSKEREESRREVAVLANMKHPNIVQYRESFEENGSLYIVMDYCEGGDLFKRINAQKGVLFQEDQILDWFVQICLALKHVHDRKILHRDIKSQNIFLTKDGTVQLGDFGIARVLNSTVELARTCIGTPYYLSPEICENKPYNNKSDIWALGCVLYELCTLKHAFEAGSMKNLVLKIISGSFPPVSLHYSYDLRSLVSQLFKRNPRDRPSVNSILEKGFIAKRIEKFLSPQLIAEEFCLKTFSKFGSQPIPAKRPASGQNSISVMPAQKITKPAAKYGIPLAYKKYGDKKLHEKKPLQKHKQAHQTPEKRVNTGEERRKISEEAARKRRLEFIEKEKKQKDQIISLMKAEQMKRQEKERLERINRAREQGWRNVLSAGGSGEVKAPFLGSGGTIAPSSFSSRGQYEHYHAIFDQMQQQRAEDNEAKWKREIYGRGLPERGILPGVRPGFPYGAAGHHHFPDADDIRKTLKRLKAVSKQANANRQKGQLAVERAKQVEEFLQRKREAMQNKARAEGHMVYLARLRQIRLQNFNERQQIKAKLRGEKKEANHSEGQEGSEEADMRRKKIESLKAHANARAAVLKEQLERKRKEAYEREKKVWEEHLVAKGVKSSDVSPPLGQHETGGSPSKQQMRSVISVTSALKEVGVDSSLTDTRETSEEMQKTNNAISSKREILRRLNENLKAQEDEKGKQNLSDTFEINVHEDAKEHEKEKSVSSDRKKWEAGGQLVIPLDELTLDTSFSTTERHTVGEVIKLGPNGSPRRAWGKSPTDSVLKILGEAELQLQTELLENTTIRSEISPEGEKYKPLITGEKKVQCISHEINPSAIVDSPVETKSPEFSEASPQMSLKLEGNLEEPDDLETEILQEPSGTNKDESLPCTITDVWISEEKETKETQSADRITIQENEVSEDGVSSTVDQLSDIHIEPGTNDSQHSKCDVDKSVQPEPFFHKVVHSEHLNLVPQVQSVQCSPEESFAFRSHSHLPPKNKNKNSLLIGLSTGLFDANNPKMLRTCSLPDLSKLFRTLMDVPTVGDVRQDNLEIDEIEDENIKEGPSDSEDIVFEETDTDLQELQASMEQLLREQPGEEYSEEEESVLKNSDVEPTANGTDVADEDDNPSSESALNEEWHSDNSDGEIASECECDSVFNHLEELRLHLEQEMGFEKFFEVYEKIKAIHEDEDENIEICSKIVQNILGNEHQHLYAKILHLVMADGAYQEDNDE
Conditions: at 0.1 µM.

The target in assay [13] is T5, Serine/threonine-protein kinase Nek1 (Homo sapiens). The note with it: at 1 µM.
For assay [14], the target named is T6, Serine/threonine-protein kinase Nek2 (Homo sapiens) (UniProt P51955).
T6 sequence (whole entry): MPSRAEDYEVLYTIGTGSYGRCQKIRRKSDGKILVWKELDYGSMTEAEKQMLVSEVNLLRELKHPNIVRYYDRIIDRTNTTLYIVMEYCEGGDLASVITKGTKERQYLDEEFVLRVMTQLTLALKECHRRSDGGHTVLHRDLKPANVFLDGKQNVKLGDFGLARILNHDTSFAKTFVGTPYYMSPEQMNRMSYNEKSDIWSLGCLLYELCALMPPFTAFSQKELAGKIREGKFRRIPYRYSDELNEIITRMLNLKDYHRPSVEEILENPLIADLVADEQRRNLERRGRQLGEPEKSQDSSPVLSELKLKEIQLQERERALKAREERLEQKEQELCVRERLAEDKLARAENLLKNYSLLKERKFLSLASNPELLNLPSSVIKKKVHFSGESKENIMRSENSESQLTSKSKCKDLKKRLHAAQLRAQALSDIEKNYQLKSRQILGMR
Conditions: at 0.1 µM.

Assay [15] has as its target T6, Serine/threonine-protein kinase Nek2 (Homo sapiens). Conditions: at 1 µM.
Assay [16] deals with Serine/threonine-protein kinase Nek6 (Homo sapiens) (UniProt Q9HC98). Conditions: at 0.1 µM.
For assay [17] the target is unchanged. Conditions: at 1 µM.
For assay [18], the target named is Serine/threonine-protein kinase Nek7 (Homo sapiens) (UniProt Q8TDX7). The note with it: at 0.1 µM.
The target is the same in assay [19]. The note with it: at 1 µM.
Assay [20] has as its target T7, Serine/threonine-protein kinase Nek9 (Homo sapiens) (UniProt Q8TD19).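 Also: reported value is the mean percent inhibition of NEK9.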
T7 sequence (whole entry): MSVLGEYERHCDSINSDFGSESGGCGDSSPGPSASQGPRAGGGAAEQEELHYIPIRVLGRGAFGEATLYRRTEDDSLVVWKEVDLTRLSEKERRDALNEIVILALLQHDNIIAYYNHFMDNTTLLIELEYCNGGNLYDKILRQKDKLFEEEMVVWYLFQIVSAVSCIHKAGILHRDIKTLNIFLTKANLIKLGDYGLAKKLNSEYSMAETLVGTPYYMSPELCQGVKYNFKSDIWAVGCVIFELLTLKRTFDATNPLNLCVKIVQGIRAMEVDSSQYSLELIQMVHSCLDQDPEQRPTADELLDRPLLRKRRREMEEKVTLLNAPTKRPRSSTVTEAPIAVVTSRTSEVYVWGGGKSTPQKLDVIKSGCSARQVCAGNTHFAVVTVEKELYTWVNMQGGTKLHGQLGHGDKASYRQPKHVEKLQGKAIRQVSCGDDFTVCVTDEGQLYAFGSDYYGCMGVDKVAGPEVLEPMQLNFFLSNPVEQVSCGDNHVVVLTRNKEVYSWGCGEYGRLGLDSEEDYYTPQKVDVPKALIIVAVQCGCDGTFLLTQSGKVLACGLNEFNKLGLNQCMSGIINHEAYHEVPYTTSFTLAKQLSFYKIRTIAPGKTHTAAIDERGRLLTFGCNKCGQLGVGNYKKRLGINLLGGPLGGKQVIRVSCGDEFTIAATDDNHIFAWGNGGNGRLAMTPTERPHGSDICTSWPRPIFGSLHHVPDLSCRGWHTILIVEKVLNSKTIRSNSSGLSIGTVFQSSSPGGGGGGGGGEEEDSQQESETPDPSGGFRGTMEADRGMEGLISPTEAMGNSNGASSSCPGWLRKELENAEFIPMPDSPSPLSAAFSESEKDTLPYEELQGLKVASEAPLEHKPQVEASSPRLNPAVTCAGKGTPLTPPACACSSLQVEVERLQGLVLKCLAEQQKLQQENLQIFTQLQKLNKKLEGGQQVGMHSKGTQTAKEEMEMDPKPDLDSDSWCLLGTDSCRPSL
The note with it: at 0.1 µM.

Casein kinase II subunit alpha (Homo sapiens), sequence (P68400 whole entry, looked up): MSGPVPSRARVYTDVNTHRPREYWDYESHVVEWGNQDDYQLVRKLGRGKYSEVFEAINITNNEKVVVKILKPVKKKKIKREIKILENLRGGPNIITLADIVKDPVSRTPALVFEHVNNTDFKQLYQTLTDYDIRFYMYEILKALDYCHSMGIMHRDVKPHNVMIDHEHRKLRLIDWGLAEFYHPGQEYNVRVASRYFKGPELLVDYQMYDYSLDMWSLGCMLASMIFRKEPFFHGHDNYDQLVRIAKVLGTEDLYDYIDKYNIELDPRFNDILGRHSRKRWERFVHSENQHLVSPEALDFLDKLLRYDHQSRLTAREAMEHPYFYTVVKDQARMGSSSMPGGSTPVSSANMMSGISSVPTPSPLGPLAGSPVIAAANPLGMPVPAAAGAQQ
Serine/threonine-protein kinase Nek6 (Homo sapiens), sequence (Q9HC98 whole entry): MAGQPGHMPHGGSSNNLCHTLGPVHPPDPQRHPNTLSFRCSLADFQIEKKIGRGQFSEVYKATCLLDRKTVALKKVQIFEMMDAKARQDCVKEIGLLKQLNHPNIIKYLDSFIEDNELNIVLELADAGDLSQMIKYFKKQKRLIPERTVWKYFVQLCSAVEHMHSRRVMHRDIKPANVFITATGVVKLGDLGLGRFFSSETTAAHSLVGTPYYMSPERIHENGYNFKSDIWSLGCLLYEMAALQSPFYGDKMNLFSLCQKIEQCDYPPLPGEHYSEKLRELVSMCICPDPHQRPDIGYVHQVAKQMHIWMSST
Serine/threonine-protein kinase Nek7 (Homo sapiens), sequence (Q8TDX7 whole entry, looked up): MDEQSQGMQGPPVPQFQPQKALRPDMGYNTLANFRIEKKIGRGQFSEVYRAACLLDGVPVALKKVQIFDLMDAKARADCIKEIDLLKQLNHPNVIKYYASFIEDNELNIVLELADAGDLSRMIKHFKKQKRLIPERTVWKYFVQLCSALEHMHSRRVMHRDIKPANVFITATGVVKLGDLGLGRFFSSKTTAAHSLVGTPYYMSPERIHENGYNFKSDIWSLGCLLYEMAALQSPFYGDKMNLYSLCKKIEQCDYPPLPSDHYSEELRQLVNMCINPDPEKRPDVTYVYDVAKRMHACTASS
Sphingosine kinase 1 (Homo sapiens), sequence (Q9NYA1 whole entry): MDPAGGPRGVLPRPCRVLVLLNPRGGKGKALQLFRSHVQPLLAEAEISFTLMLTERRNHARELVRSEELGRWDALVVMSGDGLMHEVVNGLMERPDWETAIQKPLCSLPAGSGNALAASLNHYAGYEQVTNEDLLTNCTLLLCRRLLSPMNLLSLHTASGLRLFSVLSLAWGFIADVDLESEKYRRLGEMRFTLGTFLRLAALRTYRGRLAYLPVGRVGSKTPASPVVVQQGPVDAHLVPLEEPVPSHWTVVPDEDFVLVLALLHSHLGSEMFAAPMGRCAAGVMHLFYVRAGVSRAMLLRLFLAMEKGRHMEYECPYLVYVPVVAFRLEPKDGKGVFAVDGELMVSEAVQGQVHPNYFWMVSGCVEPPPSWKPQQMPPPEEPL

In the case of `NS(=O)(=O)c1ccc(N/N=C2\C(=O)Nc3ccc4ncccc4c32)cc1`, the inhibition in [1] was -1.18%; in [2] it was 0.16%; in assay [3] it was 7.47%; in assay [4] it was 5.01%; in assay [5], 32.2%; in [6], 9.67%. In addition, the inhibition is 20% in [7]; 4.79% in assay [8]; 26% in [9]; 8.67% in assay [10]; 44.7% in assay [11]; 1.98% in assay [12]. The inhibition in [13] was 5.54%; in [14] it was 3.42%; in [15], 4.79%; in [16], -0.98%; in assay [17], -0.3%; in assay [18] it was 4.59%. The inhibition is 7.69% in assay [19] and 9.44% in [20].

Usually inhibition stands for the drop in the measured response relative to a control, in per cent.
